Experimental data as given in PubChem BioAssay AID1044 (The Scripps Research Institute Molecular Screening Center, 2008).
In all, about 16,000 compounds went through this assay and about 240 (1.5%) were called active. Rule as the data show it: active = activation above about 80%; inactive = the rest. Shown is part of a subset that was picked to be rich in actives.

target: Sphingosine 1-phosphate receptor 1 (Homo sapiens) (UniProt P21453); test: S1P1 (human) receptor agonism (AID 1044); settings: S1P1 agonist cell-based reporter assay; at 4.5 µM; active compounds read high
Sequence (P21453 whole entry, looked up): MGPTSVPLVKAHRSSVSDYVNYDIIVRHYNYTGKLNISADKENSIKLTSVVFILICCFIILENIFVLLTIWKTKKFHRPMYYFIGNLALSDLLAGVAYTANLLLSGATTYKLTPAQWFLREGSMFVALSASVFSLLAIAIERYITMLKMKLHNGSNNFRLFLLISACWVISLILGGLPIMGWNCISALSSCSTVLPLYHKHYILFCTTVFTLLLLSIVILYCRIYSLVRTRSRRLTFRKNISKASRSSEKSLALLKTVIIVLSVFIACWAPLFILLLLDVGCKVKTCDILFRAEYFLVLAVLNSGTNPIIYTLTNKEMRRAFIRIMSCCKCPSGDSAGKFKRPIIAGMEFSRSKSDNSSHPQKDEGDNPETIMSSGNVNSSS

activation, active:
O=C(NNC(=S)Nc1ccccc1Cl)c1ccc(OC(F)(F)F)cc1 91.2%
CCOC(=O)c1sc(SC)c(-c2ccccc2)c1N 103%
CC(C)(C)OC(=O)n1ccc2cc(Br)ccc21 111%
CCOC(=O)c1c(NS(=O)(=O)c2cccc3nsnc23)sc(C)c1C 117%
Clc1ccc(CO/N=C/c2nc3ccccc3s2)cc1 87%
O=C(CNC(=O)c1ccccc1F)c1ccc(Br)cc1 84.7%

activation, inactive:
Fc1cccc(Cl)c1CN1CCN(c2ncnc3scc(-c4cccs4)c23)CC1 10.1%
N#Cc1ccc(OS(=O)(=O)c2cc(C(F)(F)F)cc(C(F)(F)F)c2)cc1 0.18%
O=C1c2ccccc2C(=O)N1CCCN1CCN(Cc2c(F)cccc2Cl)CC1 -0.27%
O=[N+]([O-])c1ccc(-c2nnnn2Cc2c(Cl)cccc2Cl)cc1 38.8%
CCCCc1c(COC)nc(-c2ccc(Cl)cc2)[nH]c1=O -10.5%
Cn1cccc1CNC(=O)c1cc(F)cc2c1OCOC2 21.1%
COC(=O)c1ccsc1NC(C)=O -7.53%
OC(CNCCNc1nccc(C(F)(F)F)n1)COc1ccc(Cl)c(Cl)c1 (configuration not stated) 15.7%
CCOC(=O)c1sc(SCCS(=O)(=O)c2ccc(Cl)cc2)c(C#N)c1-c1ccccc1 -6.04%
O=C(NC1Cc2ccccc2C1)c1nnc(-c2ccccc2)o1 62.1%
COc1cc(CCN=Cc2ccccc2O)c([N+](=O)[O-])cc1OC -11.4%
O=C(Nc1ccc(OCc2ccccc2)cc1)OCC1CN(Cc2ccccc2)CCO1 (configuration not stated) 43.9%
O=C(O)Cc1csc(NC(=O)CSc2nnnn2-c2ccc(O)cc2)n1 0.38%
O=C(NCc1cccnc1)c1cnc2ccccc2n1 -2.22%
O=C(O)CC(CC(=O)O)c1ccc(C(F)(F)F)cc1 0.91%
S=C(Nc1cccnc1)N1CCCN(Cc2ccc(Cl)cc2Cl)CC1 14.2%
CC1(NC(=O)OCc2ccccc2)CC1NC(=O)OCc1ccccc1 (configuration not stated) 11.9%
Clc1ccc(-c2csc(N/N=C\c3ccn[nH]3)n2)cc1 8.84%
c1ccc2c(c1)NC(C1Nc3ccccc3O1)O2 (configuration not stated) -3.26%
Cc1c(-c2cnc(NC(=O)c3ccccc3)s2)sc2ccc(Cl)cc12 7.33%
COc1ccc(OC)c(CNC(=O)Cc2cccs2)c1 2.66%
Cc1cc2nc(C)c(C)nc2cc1C -24.7%
O=c1oc2ccc(Cl)cc2cc1-c1ccc([N+](=O)[O-])cc1 -9.38%
CCOC(=O)c1c(NC(=S)NC)sc2c1CCCC2 -16.5%
COC(=O)c1cc(OC)c(OC)cc1NC(=O)c1ccccc1C(=O)O 14.4%
C/C(=N\NC(=S)Nc1cccc(F)c1)c1ccco1 -19.7%
COc1ccc(CCNCC(O)Cn2ccc3ccccc32)cc1OC (configuration not stated) 5.51%
CC(=O)c1cc([N+](=O)[O-])c(NC2CCCCC2)s1 -14.1%
CCOC(=O)C(NC(=O)c1ccco1)(Nc1cc(C)ccn1)C(F)(F)F (configuration not stated) -12.4%
COc1ccc(NC(=S)Nc2ccc(OC)cc2)cc1 2.11%
COC(=O)c1sccc1Oc1ccc(Cl)cc1[N+](=O)[O-] 13.2%
Cn1nc(C(C)(C)C)c(NC(=O)c2sccc2Cl)c1C(C)(C)C -7.37%
N#Cc1cn(C2CCCCC2)c(=O)[nH]c1=O 15.6%
N#Cc1cncc(Br)c1 -9.98%
COc1ccc(-c2ccc(/C=N/NC(=O)CCc3ccc(O)cc3)s2)cc1 76.7%
Cn1cc(Br)c(-c2ccc(NC(=O)Nc3ccc(Cl)cc3)cc2)n1 48.5%
CCc1ccc(S(=O)(=O)Nc2ccc(C)c(NS(C)(=O)=O)c2)cc1 6.03%
O=C1NC(=O)c2cc([N+](=O)[O-])c(Sc3c(Cl)cccc3Cl)cc21 16.5%
O=S(=O)(O)Oc1c[nH]c2ccccc12 -5.88%
NC(CC(=O)O)c1ccccc1 (configuration not stated) 6.64%
O=c1c2c(nc3nc[nH]n13)CCC2 1.21%
CC(C)S(=O)(=O)/C(C#N)=C/c1ccccc1OC(F)(F)F -23.8%
COC(=O)C(C#N)c1ccc(C(F)(F)F)cc1[N+](=O)[O-] (configuration not stated) 14.5%
COC(=O)c1sccc1NC(=S)Nc1ccc(C)cc1 -27.1%
COC(=O)c1ccc(S(=O)(=O)NNC(=O)c2cn3cc(C(F)(F)F)cc(Cl)c3n2)n1C -20.2%
O=C(CSc1ccc(Cl)cc1)NCCSCc1ccco1 3.06%
CS/C(N)=N/N=C/c1cccs1 -0.53%
CCOC(=O)c1c(C)csc1NC(=O)CC(=O)C(F)(F)F 12.6%
CCOC(=O)c1sc2ccccc2c1N -24.7%
COc1c(Br)cc(C#N)cc1Br -9.06%
CCOC(=O)NC(=O)/C(=C/NC(C)C)C(=O)OCC 22.7%
CCOC(=O)NC(=S)NC12CC3CC(CC(C3)C1)C2 -14.8%
CNC(=O)NNC(=O)Cn1nnc(N2CCCCC2)n1 -5.59%
CCCS(=O)(=O)c1csc(C(=O)OC)c1N/N=C/c1cccs1 -27.2%
COC(=O)c1cc(C(N)=O)c(SC)s1 -10.8%
CCOC(=O)C(NC(=O)Nc1ccccc1)(Nc1ccccc1OC)C(F)(F)F (configuration not stated) 5.29%
COC(=O)c1cc(S(=O)(=O)NCc2csc(-c3cccs3)n2)oc1C 4.78%
Cc1ccc(S(=O)(=O)NC(=O)NCCSCc2ccco2)cc1 -7.47%
CCCc1c(C(=O)O)cnn1-c1ccc(Cl)cc1 -21.8%
Cc1ccc(NC(=O)c2ccccc2NC(=O)c2ccccc2)cc1 -30.9%
CC(C)N(C(=O)c1ccc(-c2ccccc2F)cc1)C(C)C 5.33%
CSc1nc2c(c(/C=C/c3ccccc3)c1C#N)CCC2 -18.1%
COC(OC)c1ccc(C#N)c(SCC(=O)Nc2ccc(C(F)(F)F)cc2)n1 -16.6%
Cc1nc(C(F)(F)F)ccc1NC(=O)/C=C\C(=O)O -31%
O=C(Nc1ccccc1)O/N=C1/CCCc2occc21 -2.45%
O=C1c2ccc3c4c(ccc(c24)C(=O)N1c1ccccc1)C(=O)N(c1ccccc1)C3=O -6.17%
COc1cccc(C(=O)c2sc3nsc(SCc4ccc(F)cc4)c3c2N)c1 50.7%
O=S(=O)(Oc1cccc(C(F)(F)F)c1)c1cc(S(=O)(=O)c2ccccc2)cs1 4.61%
OC(CN1CCN(c2ccc(C(F)(F)F)cn2)CC1)c1ccc2c(c1)OCCO2 (configuration not stated) 4.19%
CC1=C(C(=O)O)N2C(=O)[C@H](NC(=O)[C@@H](N)c3ccccc3)C2SC1 (some centres not stated) 8.53%
CCCCCCCCc1ccc(C(=O)O)cc1 19.6%
O/N=C(\c1ccccc1)c1ccccn1 -7.69%
CCCCCCNC(=O)NCCCCCC -9.06%
CC1(C)c2ccccc2-n2c1cc(O)c(-c1ccccc1)c2=O -11.7%
O=C1OC2(CCCCC2)OC1c1ccccc1 (configuration not stated) -9.78%
Cc1cc(CNCC(O)C(F)(F)F)no1 (configuration not stated) -6.99%
COc1cc(NC(=O)COc2cc(Cl)c(Cl)cc2Cl)cc(OC)c1OC 22.5%
COC(=O)c1c(C(=O)OC)c2n(c1C)CCS2 10.2%
Cc1ccc([N+](=O)[O-])c(C(=O)NCC(=O)O)c1 -20%
N/C(=N\O)c1ccc2nonc2c1 23.9%
Cc1ccc(Sc2cc(C)c(C)cc2N)c(C)c1 10.7%
CCOC(=O)Cc1nc(N)ncc1C(=O)OCC -10.1%
CCOC(=O)c1cc(C)nc(Sc2ccccc2NC(=O)Nc2ccc(Cl)cc2)c1C#N -5.59%
FC(F)(F)C1=CC=NCCN1 1.36%
Cc1noc(C)c1C(=O)N1CCOCC1 -1.85%
COc1ccc(NC(NC(=O)c2ccc(OC)cc2)(C(F)(F)F)C(F)(F)F)cc1 4.17%
Cc1c(C(=O)Nc2ccccc2)sc2cc(C(C)(C)C)sc12 23.4%
COC(=O)C1=C(NNc2ccccc2)CSC1 6.31%
CN(NC(=O)c1ccc(Cl)s1)c1cnn(-c2cc(Cl)cc(Cl)c2)c(=O)c1Cl 7.36%
O=C(Nc1ccc(Cl)cc1)c1csc(COc2ccc3nonc3c2)n1 -33.9%
CCOC(=O)Cc1csc(NC(NC(=O)OCC)(C(F)(F)F)C(F)(F)F)n1 -11.5%
CC(C)(C)C(=O)Nc1c(Br)c(C2CC2)nn1-c1ccccc1 4.11%
CSC(C)C(=O)/C=C/N(C)C (configuration not stated) -15.9%
COc1cccc(NC(=S)N(CCC#N)C2CCCCC2)c1 -17.6%
O=C(NNc1ccc(C(F)(F)F)cn1)c1ccccc1Cl -0.55%
Cc1oc(-c2ccc(Cl)cc2)cc1C(=O)N1CCN(Cc2ccccc2)CC1 -6.1%
O=C(O)CSC(SCC(=O)O)c1ccc2c(c1)OCO2 -4.07%
O=C1c2ccccc2O[C@@H](c2ccccc2)[C@@H]1NC1CCCCC1 75.6%
O=C(NCCO)NCCSc1ccc(F)cc1 -13.1%
C/C(=N\NC(N)=S)c1cc2cc(Cl)ccc2o1 7.17%
N/C(=N\OC(=O)Nc1ccccc1)c1ccc(Oc2c(Cl)cncc2Cl)cc1 13.7%
